Test results taken from PubChem BioAssay (NCI).
About 83,000 compounds went through this panel and 20% of them were active in at least one assay; those are over-represented in the sample as a whole.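 Treatment: one concentration, 48 hours, 96-well format. Scoring: percent growth, with anything below 10 considered active.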 Unmarked numbers belong to inactive results. The source made the active and inactive calls.

Legend:
Test in all cases: NCI-60 one-dose screen, 48 h (100 = growth as untreated, 0 = no growth, -100 = all killed)
Conditions in all cases: 10 µM unless noted
[1] = test system: HCT-15 colon
[2] = test system: HT29 colon
[3] = test system: SNB-75 CNS
[4] = test system: SNB-19 CNS
[5] = test system: PC-3 prostate
[6] = test system: SK-MEL-5 melanoma
[7] = test system: UACC-62 melanoma
[8] = test system: LOX IMVI melanoma
[9] = test system: SK-MEL-28 melanoma
[10] = test system: SK-MEL-2 melanoma
[11] = test system: EKVX NSCLC
[12] = test system: SN12C renal
[13] = test system: UO-31 renal
[14] = test system: TK-10 renal
[15] = test system: ACHN renal
[16] = test system: CAKI-1 renal
[17] = test system: A498 renal
[18] = test system: CCRF-CEM leukemia
[19] = test system: MOLT-4 leukemia

| Structure (SMILES) | growth [1] | growth [2] | growth [3] | growth [4] | growth [5] | growth [6] | growth [7] | growth [8] | growth [9] | growth [10] | growth [11] | growth [12] | growth [13] | growth [14] | growth [15] | growth [16] | growth [17] | growth [18] | growth [19] |
| --- | --- | --- | --- | --- | --- | --- | --- | --- | --- | --- | --- | --- | --- | --- | --- | --- | --- | --- | --- |
| COc1ccc(N=Nc2c(N)nn3c(-c4ccc5c(c4)C=S=C5)ccnc23)cc1 | 18.2% | 47.6% | 35.6% | 59.7% | 25% | 16.9% | 38% | 13% | 63.1% | 93.4% | 33.9% | 39% | 16.4% | 82.4% | 31.6% | 34% | 144% | 10.1% | 32.9% |
| COc1ccccc1/C=C/c1cccc(NC(=S)NCCCCN(C)C)c1 | -100% (active) | -59% (active) | -80.1% (active) | -84.1% (active) | -46.9% (active) | -97% (active) | -98.5% (active) | -98.4% (active) | -98.8% (active) | -81.4% (active) | -91.7% (active) | -96.6% (active) | -84.9% (active) | -82.7% (active) | -100% (active) | -87.8% (active) | -65.9% (active) | -38.8% (active) | -32.9% (active) |
| Cc1ccc2c(c1)/C(=C/C(=O)c1cc3ccccc3oc1=O)C(=O)N2 | -20.4% (active) | 59.9% | 88.7% | 87.8% | 73.5% | 94.2% | 49.7% | 27.4% | 55.7% | 72.6% | 78.2% | 67.8% | 55.2% | 80.7% | -63.2% (active) | 76.9% | 128% | 3.14% (active) | 32.8% |
| COc1ccc(N=Nc2c(N)nn3c(-c4ccc([N+](=O)[O-])cc4)ccnc23)cc1 | 101% | 96.3% | 85.4% | 108% | 101% | 94.2% | 94.5% | 99.9% | 101% | 106% | 97.5% |  | 97.1% | 113% | 107% | 88.9% | 114% | 92% | 96% |
| Nc1nn2c(-c3cc4cc(Br)ccc4oc3=O)ccnc2c1N=Nc1ccccc1 | 53.4% | 22.4% | -59.8% (active) | -54.5% (active) | 14.4% | -20.8% (active) | 31.6% | 18% | 52.5% |  | 36.4% | -24.4% (active) | 30.2% | 39.9% |  | 15.1% | -17% (active) | 94.5% | 87.1% |
| COC(=O)c1c(C(=O)OC)c2ccc3c4ccccc4ccc3n2c1C(=O)OC | 98.1% | 108% | 95.9% | 81.1% | 98.9% | 98.3% | 93.6% | 104% | 109% | 108% | 97% | 95.6% | 87.8% | 103% | 109% | 107% | 129% | 101% | 114% |
| CN1CCN(C(=O)Oc2cc3c(c4ccccc24)[C@H](CCl)CN3C(=O)c2cc3cc(OCCCN4CCC4)ccc3[nH]2)[C@H]2CSSC[C@H]21 | -1.96% (active) | -1.25% (active) | -77.2% (active) | -15% (active) | -8.67% (active) | -21.2% (active) | -81.9% (active) | -23.9% (active) | -51.1% (active) | -92.7% (active) | -38.3% (active) | -7.03% (active) | -11.4% (active) | 4.65% (active) | -11.6% (active) | 6.04% (active) | -17.6% (active) | -25.8% (active) | -11.6% (active) |
| CN(C)c1ccc(/C=C/c2n(Cc3ccc4ccccc4c3)c3ccccc3[n+]2Cc2ccc3ccccc3c2)cc1 | -84.4% (active) | -31.6% (active) | -84.3% (active) | -92.5% (active) | -50.9% (active) | -92.2% (active) | -93.3% (active) | -95.7% (active) | -76% (active) | -70.8% (active) | -95.8% (active) | -80.5% (active) | -91.9% (active) | -81.1% (active) | -97.6% (active) | -95.9% (active) |  | -48.5% (active) | -38.1% (active) |
| Clc1ccc(CNc2nc(SCCN3CCOCC3)nc3c2cnn3CC(Cl)c2ccc(Br)cc2)cc1 (configuration not stated) | 1.95% (active) | -51.5% (active) | 76.2% | 50.4% | 34.3% | 42.3% | 57.5% | 30.9% | 56.2% | 33.6% | 31.8% | 42.7% | 28.5% | 68.7% |  | 45% | 106% | 19.7% | -22.7% (active) |
| COc1ccc2[nH]c(O)c(N=NC(=O)c3ccc4nc(-c5ccc(Cl)cc5)[nH]c4c3)c2c1 | 105% | 86.1% | 93.8% | 29.6% | 58.9% | 96.2% | 69.8% |  | 37.2% | 109% | 90.1% | 70.7% | 95.6% | 111% | 104% | 93.6% | 166% | 25.7% | 15.7% |
| C#CCN(C)CCCOc1ccc(N(C)C(=O)c2cc(C(C)C)c(O)cc2O)cc1Cl | 4.84% (active) | 9.18% (active) | 26.2% | 22.1% | 20% | -94.4% (active) | -17.6% (active) | -89.2% (active) | 15.9% | -6.01% (active) | 15.9% | 11.5% | 16.5% | 21.4% | 15.7% | 16.6% | 39.7% | 13.9% | -14% (active) |
| O=C(c1cc2cc(OCCCN3CCC3)ccc2[nH]1)N1C[C@@H](CCl)c2c1cc(OCc1ccccc1)c1ccccc21 | -21.1% (active) | -25.2% (active) | -79.5% (active) | -12.1% (active) | -21.4% (active) | -23.2% (active) | -82.6% (active) | -94.2% (active) | -45.8% (active) | -93.4% (active) | -46% (active) | -40.1% (active) | -84.6% (active) | -3.9% (active) | -96.8% (active) | -84.6% (active) | -25.3% (active) | -18.2% (active) | -15.4% (active) |
